The source of these data is PubChem BioAssay AID1063 (University of Pittsburgh Molecular Library Screening Center, 2008).

Among all 200,000 compounds or so, about 18,000 (9%) were called active. The full list was thinned out, with actives kept by preference. Values without a mark were called inactive. No stated cut-off is given here; in the data, active means inhibition above about 50%; inactive means the rest.

The test in a line: Leishmania major promastigote growth inhibition, primary screen (AID 1063).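 Further: promastigotes grown with compound for 44 hours at 28 °C.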 The settings on record: Leishmania major promastigotes, resazurin fluorescence viability; at 10 µM; hits give high values.
Consider `Cc1cccc(C(=O)N2CCc3c([nH]c4ccccc34)C2CC(C)C)n1` (stereo not given), for which the inhibition is 31.8%.
Then `Cc1ccccc1CC1(CO)CCCN(C(=O)c2cc(-c3ccccc3)no2)C1` (stereo not given), with -3.77%.
The value for `O=S(=O)(Cc1ccccc1)c1nc2ccccc2n1Cc1ccccn1` was 10.6%; that for `O=c1cc(CO)oc(CN2CCC(Cc3ccccc3)CC2)c1O` was -2.15%.
Turning to `CCN(CC)CCNC(=O)c1ccc(NS(=O)(=O)c2ccc3c(c2)OCCO3)cc1`, the inhibition was -8.8%.
The value for `Clc1ccc(N/N=C/c2cccs2)nn1` was -2.51%.
Then `CCOC(=O)C1CCN(C(c2cc3cc(C)cc(C)c3[nH]c2=O)c2nnnn2C2CCCCC2)CC1` (stereo not given), with 88.6% (active); and `O=S(=O)(NCCc1ccc(F)cc1)c1cccc2cccnc12`, with -0.53%.
The value for `COC(=O)Cc1csc(/N=C/c2c(O)n(-c3cccc(C(F)(F)F)c3)c(=O)c3ccccc23)n1` was -6.16%; that for `Cc1cccc(N2CCC(NCc3c(C(=O)N4CCCCC4)nc4c(C)cccn34)CC2)c1` was 17.5%; that for `COCCn1c(Cc2cccn2C)nnc1SCC(=O)Nc1nccs1` was 1.7%.
With `COc1ccc(/C=C/C(=O)Nc2ccc3c(c2)OCCO3)cc1OC`, the inhibition is 13.8%.
Then `CC(CNC(=O)c1ccc(N)cc1)NC(=O)c1ccc(N)cc1` (stereo not given), with -1.57%; and `Cc1oc2cc([N+](=O)[O-])c(O)c([N+](=O)[O-])c2c1C(=O)c1ccc(Br)cc1`, with -8.1%; and `O=C(COC(=O)c1ccc(Cl)nc1)NCc1cccs1`, with -8.06%.
The value for `O=C(Nc1ccncc1)c1ccccc1[N+](=O)[O-]` was 11.9%; that for `CSc1ccc(CNCCN2CCOCC2)cc1` was 67.6% (active).
Then `NS(=O)(=O)c1ccc(N2C(=O)C3C4CC(C(Br)C4Br)C3C2=O)cc1` (stereo not given), with -1.02%.
With `CCN(c1ccccc1)S(=O)(=O)c1ccc(C(=O)Nc2nccs2)cc1`, the inhibition was 72.2% (active).
The value for `Cc1ccc(S(=O)(=O)Nc2nc(N)n(-c3ccccc3)n2)cc1` was -11%; that for `C/C(=N\NC(=O)c1cc2c(s1)CCC(C)C2)c1cccnc1` (stereo not given) was 13%.
The value for `CCCCC(=O)Nc1ccc2c(c1)OCCO2` was 1.71%.
The value for `Cn1c(=O)n(C)c2cc(NS(=O)(=O)c3ccc(F)cc3)ccc21` was 4.59%; that for `Cc1cccc(N(CC(=O)N=Nc2c(O)[nH]c3ccccc23)S(C)(=O)=O)c1C` was 95.3% (active).
As to `C/C(N)=C(/C#N)C(=O)COC(=O)CNS(=O)(=O)c1ccc(C)cc1`, the inhibition is -2.53%.
The value for `CSc1cccc(NC(=S)N(Cc2ccccc2)Cc2ccccn2)c1` was 17.4%.
Then `COC(=O)C(=Nc1ccccc1)/C(C(=O)C(=O)N(C)c1ccccc1)=C(\O)c1ccc(Cl)cc1`, with -4.81%; and `CCC(=O)N1CCC(C(N)=O)(N2CCCCC2)CC1`, with 0.56%; and `Cc1cccc2cc(CN(C(=O)c3cccs3)c3ccccc3)c(=O)[nH]c12`, with -3.04%.
Then `COCCNc1nc(-n2nc(C)cc2C)nc2sc3c(c12)CCCC3`, with 64% (active).
On to `OC(COc1ccccc1)Cn1cc(Br)cn1` (stereo not given), for which the inhibition was -7.06%.
The value for `O=C(c1ccccc1)N1CCN(c2ccc([N+](=O)[O-])c(NCc3ccco3)c2)CC1` was 65.6% (active); that for `CCC(C)NC(=O)/C=C/c1ccc(S(=O)(=O)NCc2ccco2)cc1` (stereo not given) was 9.36%.
Then `O=c1[nH]n(-c2cccc(Cl)c2)c2ncccc12`, with -7.31%.
The value for `Cc1ccc(C2=Nc3c(ccc4ccccc34)C(c3ccncc3)=NN2)cc1` was 60% (active).
On to `Cc1[nH]c2ccccc2c1C(=O)CSCC(=O)O`, for which the inhibition was 13.6%.
The value for `c1ccc2c(c1)C(=NC1CCCCC1)NC2=NC1CCCCC1` was 100% (active).
Then `CCN(CC)c1ccc2cc(C(=O)O)c(=O)oc2c1`, with 22.2%; and `CCCCC(CCC(=O)Nc1ccc(C(=O)OCC)cc1)C(=O)O` (stereo not given), with -9.84%; and `COc1ccc(O)c(C(=O)c2cnc3onc(C(C)C)c3c2)c1`, with -0.73%.
The value for `COc1ccc(C(=O)Nc2ccc(NC(=O)C(C)C)nc2)cc1` was 25.1%.
As for `CSc1sc(C)cc1C1C(C#N)=C(N)N(c2cccnc2)C2=C1C(=O)CCC2` (stereo not given), the inhibition is 7.04%.
The value for `CCOC(=O)c1cnc2ccc(F)cc2c1Nc1ccc2c(c1)OCCO2` was 85.4% (active).
Then `O=C(Nc1ccc(N2CCOCC2)cc1)c1ccc2c(c1)OCO2`, with -0.26%.
The value for `O=c1c([N+](=O)[O-])cccn1Cc1ccc(F)cc1Cl` was 13.1%; that for `CCOc1ccccc1Nc1nnc(SCC(=O)Nc2cc(C)on2)s1` was 4.84%.
As for `CCN(C(=O)COC(=O)c1ccc(COc2ccc3c(C)cc(=O)oc3c2)cc1)C1CCS(=O)(=O)C1` (stereo not given), the inhibition is -10.4%.
Then `O=C(O)Cc1sc(-c2ccc(C(=O)O)cc2)nc1-c1ccccc1`, with -1.45%.
Then `COc1cccc(NC(=O)CC(c2ccc(OC(C)C)cc2)c2ccccc2OC)c1` (stereo not given), with -2.29%; and `C=CCN1C2CCCC1CC(NC(=S)Nc1cccc(OC)c1)C2` (stereo not given), with 54.3% (active).
Then `COc1ccc(C)cc1NC(=S)Nc1ccccc1SC`, with 5.88%.
For the compound `COc1ccc2c(c1)CCC/C2=N\OC(=O)c1ccccc1F`, the inhibition is -7.06%.
The value for `CCC(CC)NC(=O)/C=C/c1cccc([N+](=O)[O-])c1` was 44.7%; that for `CCOC(=O)COc1ccc([N+](=O)[O-])cc1` was 62.2% (active); that for `O=C(CCNC(=O)c1ccc([N+](=O)[O-])cc1)Nc1ccccc1N1CCOCC1` was 7.58%.
Then `O=C(/C=C/c1ccccc1)c1ccccc1O`, with 9.25%; and `COc1ccccc1NC(=O)CSc1nnc(-c2ccoc2C)n1CCc1ccccc1`, with 76.2% (active); and `O=C1Nc2ccccc2C12Nc1ccccc1S2` (stereo not given), with -4.59%.
The value for `CCC(C)NC(=O)CCCc1ccccc1` (stereo not given) was 13.2%.
For `O=C(c1ccc(S(=O)(=O)N2CCOCC2)cc1)N1CCN(c2ccccc2)CC1`, the inhibition is -2.9%.
The value for `CCc1ccccc1NC(=O)c1cccs1` was -2.12%; that for `Cn1c(C(=O)NCCCN2CCN(c3cccc(Cl)c3)CC2)cc2c(=O)n(C)c3ccccc3c21` was 62.5% (active); that for `O=C(CN(c1cccc(Cl)c1)S(=O)(=O)c1ccccc1)NN=C1CCCC1` was 12.4%.
Then `C=CCn1c(CCc2ccc(OC(C)C)cc2)n[nH]c1=S`, with 1.12%.
The value for `CCCCNC(=O)CCn1c(=S)[nH]c2cc3c(cc2c1=O)OCO3` was -1.74%; that for `COc1ccc(N2CCN(C(=O)CNS(=O)(=O)c3ccc(C)c(C)c3)CC2)cc1` was 6.23%.
Regarding `Cn1nc(-c2ccccc2)c(-c2nc(-c3ccc(Cl)cc3)no2)c1Cl`, the inhibition was -4.1%.
Then `Cc1onc(-c2ccccc2Cl)c1C(=O)OCC(=O)c1ccccc1`, with 88% (active); and `CCc1nnc(NC(=O)C2CC(=O)N(c3ccc4c(c3)OCCO4)C2)s1` (stereo not given), with -9.31%; and `Cc1cc(C)cc(NC(=S)NCCc2c[nH]c3ccccc23)c1`, with 10.6%.
Then `O=C1CCC/C(=N\NC(=O)NC2CCCCC2)C1`, with -1.59%; and `Cc1ccc(CN(Cc2cccnc2)C(=S)Nc2cccc(Cl)c2C)cc1`, with 21.5%.
Then `O=C(Nc1ccc2c(c1)CCC2)c1ccc(Br)s1`, with 14.6%; and `COc1cc(CN2CC(C)CC(C)C2)cc([N+](=O)[O-])c1O` (stereo not given), with 16.2%; and `Cc1[nH]n(-c2cccc(Cl)c2)c(=O)c1-c1ccc(Cl)cc1`, with 53.3% (active).
As for `Cc1ccc(/C=C(\C#N)C(=O)Nc2cccc3ncccc23)o1`, the inhibition was 55.2% (active).
Then `CCOc1ccc(OCC)c(NC(=O)C2CCN(S(=O)(=O)c3c(C)noc3C)CC2)c1`, with 26.8%; and `O=C(CCC(=O)Nc1ccccc1)N/N=C/c1ccccc1F`, with 0.99%.
For `COc1ccc(N(CC(=O)NC2CCCC2)C(=O)CS(=O)CC(=O)Nc2ccc3c(c2)OCO3)cc1` (stereo not given), the inhibition is -10.1%.
With `O=C1Nc2ccc([N+](=O)[O-])cc2C1=Nc1cccc(CO)c1`, the inhibition is 51% (active).
Then `CCC(CC)C(=O)N1CCN(c2cccc(C)c2C)CC1`, with -3.72%.
`Cc1ccc2nc(COc3ccc(N(C)S(=O)(=O)c4ccccc4)cc3)cc(=O)n2c1`: the inhibition is -0.08%.
The value for `c1ccc(-c2cc(N3CCCCC3)c3ccccc3n2)cc1` was 43.1%.
The value for `COCCOC(=O)C1=C(C)Nc2nc(C)nn2C1c1ccccc1` (stereo not given) was 1.25%; that for `CC(C)(O)C(=O)NN(C(=O)c1ccccc1)c1cccc(Br)c1` was 3.6%; that for `COC(=O)c1ccc(CN2CCN(CCCc3ccccc3)C(CCO)C2)cc1` (stereo not given) was 83.9% (active).
The value for `N#CCC(=O)N/N=C/c1ccc(SCC(=O)Nc2ccccc2)o1` was -1.51%; that for `COc1cccc(N(Cc2nnc3n2CCCCC3)C(=O)Nc2ccccc2F)c1` was -3.13%.
Take `CC12CCC(C(=O)N(c3cccc(Cl)c3)C1=O)C2(C)C` (stereo not given): the inhibition was -2.92%.
For the compound `O=C(CCCCCn1c(=O)[nH]c2ccccc2c1=O)NCCc1c[nH]c2ccccc12`, the inhibition was 97.7% (active).
For the compound `CCC1(CC)NC(=O)N(Cc2nc3ccccc3s2)C1=O`, the inhibition was -8.89%.
Turning to `COC(=O)CN1C(=O)N/C(=C/c2ccc(OC)c(C)c2OC)C1=O`, the inhibition is -9.01%.
Then `O=C(Nc1nnc(Cc2ccc(Cl)cc2)s1)c1cccnc1`, with -10.8%; and `COc1cccc(NC(=O)C(C)Oc2ccccc2)c1` (stereo not given), with -5.27%; and `OCCNCCCCOc1ccccc1F`, with 19.1%.
